Screening data from PubChem BioAssay.
KB-V1 cytotox – kills drug-selected multidrug resistant KB-V1 cells; KB-V1 MDR cells viability, CellTiter-Glo, 72 h; Potency, µM (doses to about 46.1 µM), actives largely listed as cytotoxic; hit rate 3.4% among 400,000; further: on the % scale 0 is the no-effect control and ±100 the full control effect; nearly all actives have a fitted effect of over 60% in size
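KB-V1, DMEM (no phenol red) + 10% FBS; cpd pin-transferred, titration series; 72 h, 37 degrees C; CellTiter-Glo, luminescence. Data normalized, curve-fit.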
KB-3-1 tox – kills parental KB-3-1 adenocarcinoma cells | hit rate 1.4% among 400,000 | KB-3-1 viability, CellTiter-Glo ATP luminescence, 72 h | Potency, µM (highest dose often 46.1 µM), actives largely listed as cytotoxic | AID 1347075; further: on the % scale 0 is the no-effect control and ±100 the full control effect; nearly all actives have a fitted effect of over 60% in size
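Multi-concentration cytotoxicity screen in KB-3-1 cells grown in DMEM lacking phenol red with 10% FBS. After 72 h at 37 °C with compound, ATP-dependent luminescence was recorded.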
MCF10A rereplic – induces DNA re-replication in MCF 10a normal breast cells; Potency, µM (titrated, usually from 46.1 µM), without a hit: top-dose activity, positive = re-replication, most hits filed as activators; MCF 10A DNA re-replication, Hoechst nuclear intensity, 48 h; hit rate 2.9% among 350,000; AID 624296; further: % of control where 0% means no effect; nearly all actives have a fitted effect of over 50% in size
SW480 rereplic – induces DNA re-replication in SW480 colon adenocarcinoma cells; SW480 DNA re-replication, Hoechst DNA content imaging, 48 h; Potency, µM (series often up to 46.1 µM), inactives show at the top dose re-replication activation, hits mostly activators; hit rate 1.8% among 340,000; AID 624297; further: % of control where 0% means no effect; nearly all actives have a fitted effect of over 55% in size
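Image-based DNA-content assay: after two days of treatment, nuclei were labelled with the DNA dye Hoechst and imaged, and hits were compounds raising the count of nuclei showing high fluorescence intensity.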
HT1080 IDH1KD tx – HT-1080 IDH1 knockdown cell toxicity (counter line). hit rate 2% among 360,000. AID 686971. HT-1080 IDH1 knockdown viability, ATP luminescence, 48 h. Potency, µM (series often up to 46.1 µM), inactives show top-dose activity, negative = toxicity, actives largely listed as cytotoxic;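 further: 0% = DMSO wells and -100% = cell-free medium wells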
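In this qHTS, HT-1080 cells depleted of IDH1 are exposed for 48 h at 37 °C to compound titrations. Toxicity is scored from CellTiter-Glo luminescence, with DMSO as full viability and medium alone as none.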
HT1080NT lethal – kills 2HG-producing HT-1080-NT fibrosarcoma cells; HT-1080-NT fibrosarcoma viability, CellTiter-Glo ATP luminescence, 48 h; Potency, µM (series often up to 46.1 µM), for inactives: at the highest dose activity, negative = less viability, hits mostly cytotoxic; hit rate 1.6% among 360,000; AID 686970;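 further: NT is the 2HG producing partner of a matched IDH1 knockdown line; 0% = DMSO-treated cells and -100% = media-only wells without cells; nearly all actives have a fitted effect of over 55% in size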
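Luminescent CellTiter-Glo readout after 48 hours of compound exposure at 37 degrees C defined viability of HT-1080-NT cells. Activity was normalized to DMSO wells and cell-free media wells; concentration-response curves were fitted and assigned curve classes.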
Numbers without * were called inactive. This is a sample that favours compounds with a hit; in the whole collection about 8% have one here. The call rests on the fitted dose curve; in most records, active means well fitted curve in the direction sought with a large enough effect; inconclusive means small, poorly fitted or top-dose-only effect, or another doubt; inactive means no such curve, though single readings can be large; an effect the other way counts as inactive or inconclusive. Potency means the concentration at half of the fitted maximal effect.

Screening C(=C\c1ccnc2ccccc12)/c1ccc2ccccc2n1 returned KB-V1 cytotox inconclusive and KB-3-1 tox inactive.
`CCOc1ccccc1NC(=O)Cn1cc(C(=O)c2cccc(OC)c2)c(=O)c2ccc(C)nc21` gave KB-V1 cytotox inactive and KB-3-1 tox inactive.
Screening COc1ccc(C(=O)N/N=C/c2ccccc2OC(=O)c2ccccc2)cc1 returned KB-V1 cytotox 13µM*, KB-3-1 tox 18.4µM*, MCF10A rereplic inconclusive, SW480 rereplic inconclusive, HT1080 IDH1KD tx 4.11µM* and HT1080NT lethal 4.61µM*.
For Cc1ccc(/C=C2/NC(=O)N(c3ccccc3)C2=O)o1 the results were KB-V1 cytotox inactive, KB-3-1 tox inactive, MCF10A rereplic 13.8%, SW480 rereplic 0.7%, HT1080 IDH1KD tx 5.8% and HT1080NT lethal -3.9%.
For N#CC1=C(N)Oc2c(ccc3cccnc23)C1c1ccccc1 (stereo not drawn) the results were KB-V1 cytotox inactive, KB-3-1 tox 5.17µM*, MCF10A rereplic 14.6µM*, SW480 rereplic 5.17µM*, HT1080 IDH1KD tx inconclusive and HT1080NT lethal inconclusive.
Cc1ccc(S(=O)(=O)c2nc(C)c3c(n2)CCC3)cc1 was read as KB-V1 cytotox inactive, KB-3-1 tox inactive, MCF10A rereplic -2.4%, SW480 rereplic -0.5%, HT1080 IDH1KD tx 1.5% and HT1080NT lethal -3.3%.
COc1ccc(CNS(=O)(=O)CCNCCc2ccccc2)cc1 was read as KB-V1 cytotox inactive, KB-3-1 tox inactive, MCF10A rereplic -0.4%, SW480 rereplic -5.1%, HT1080 IDH1KD tx 9.9% and HT1080NT lethal 9.4%.
`COC(=O)c1cccc(Nc2nc(-c3cccnc3)nc3ccccc23)c1` gave KB-V1 cytotox inconclusive, KB-3-1 tox inactive, MCF10A rereplic inconclusive, SW480 rereplic 0.6%, HT1080 IDH1KD tx -12.0% and HT1080NT lethal -10.1%.
For Cc1ccc(-c2c(C#N)c(N)n3c(nc4ccccc43)c2C#N)cc1 the results were KB-V1 cytotox inconclusive, KB-3-1 tox 13µM*, MCF10A rereplic 18.4µM*, SW480 rereplic 18.4µM*, HT1080 IDH1KD tx inconclusive and HT1080NT lethal inconclusive.
For O=C(NCc1ccc(F)cc1)c1ccc2c(c1)N(Cc1c(F)cccc1Cl)C(=O)CS2 the results were KB-V1 cytotox inconclusive and KB-3-1 tox inactive.
Screening COc1ccccc1-c1cc(C(=O)NC(C)c2ccccc2)no1 (stereo not drawn) returned KB-V1 cytotox 20.6µM*, KB-3-1 tox inactive, MCF10A rereplic 19.3%, SW480 rereplic inconclusive, HT1080 IDH1KD tx inconclusive and HT1080NT lethal 22.5%.
COP(=O)(OC)c1nc(-c2ccccc2)oc1NCc1ccccc1 was read as KB-V1 cytotox inactive, KB-3-1 tox inactive, MCF10A rereplic -1.9%, SW480 rereplic -4.8%, HT1080 IDH1KD tx -9.4% and HT1080NT lethal -12.2%.
CN(c1ccccc1)S(=O)(=O)c1ccc(NC(=O)c2ccccc2)cc1 was read as KB-V1 cytotox inconclusive, KB-3-1 tox inconclusive, MCF10A rereplic 16.6%, SW480 rereplic -7.0%, HT1080 IDH1KD tx -3.1% and HT1080NT lethal 1.8%.
O=C(CSC1=NS(=O)(=O)c2cc(F)ccc2N1)Nc1ccccc1 was read as KB-V1 cytotox inconclusive, KB-3-1 tox inactive, MCF10A rereplic inconclusive, SW480 rereplic -26.7%, HT1080 IDH1KD tx -7.6% and HT1080NT lethal -14.8%.
CC(=O)Nc1cccc(-c2ccnc3c2CC(C)(C(=O)Nc2ccc(Cl)cc2)O3)c1 (stereo not drawn) was read as KB-V1 cytotox inconclusive, KB-3-1 tox 2.31µM*, HT1080 IDH1KD tx 4.11µM* and HT1080NT lethal 9.2µM*.
For Cc1ccc(N(Cc2ccccc2)C(=O)c2ccc(F)c(S(=O)(=O)N3CCOCC3)c2)cc1 the results were KB-V1 cytotox 3.66µM*, KB-3-1 tox inconclusive, MCF10A rereplic 12.1%, SW480 rereplic 5.6%, HT1080 IDH1KD tx -3.7% and HT1080NT lethal 0.9%.
`COc1ccc(-c2[nH]c(-c3cc(OC)c4c(c3)OCO4)nc2-c2ccccc2)cc1` gave KB-V1 cytotox inactive, KB-3-1 tox inactive, MCF10A rereplic 13µM*, SW480 rereplic -3.7%, HT1080 IDH1KD tx inconclusive and HT1080NT lethal inconclusive.
`Cc1cc(C)n2nc(SCc3nnc(-c4ccccc4Br)o3)nc2n1` gave KB-V1 cytotox 13µM*, KB-3-1 tox inactive, MCF10A rereplic 0.3%, SW480 rereplic -14.3%, HT1080 IDH1KD tx 4.3% and HT1080NT lethal 0.2%.
For COc1ccc(C(CCNCc2ccc(F)cc2)c2ccc(F)cc2)cc1 (stereo not drawn) the results were KB-V1 cytotox inconclusive, KB-3-1 tox inconclusive, MCF10A rereplic 5.17µM*, HT1080 IDH1KD tx 23.1µM* and HT1080NT lethal inconclusive.
`CCN(C[C@H]1N[C@@](Cc2ccccc2)(C(=O)OC)[C@H]2C(=O)N(Cc3ccccc3)C(=O)[C@@H]12)C(=O)COc1ccccc1` gave KB-V1 cytotox inactive, KB-3-1 tox inactive, MCF10A rereplic -3.8%, SW480 rereplic inconclusive, HT1080 IDH1KD tx 3.8% and HT1080NT lethal 3.8%.
`Cc1cccc(NC(=O)CSC2=Nc3ccccc3C3=NC(CC(=O)NCc4cccs4)C(=O)N23)c1` (stereo not drawn) gave KB-V1 cytotox inactive and KB-3-1 tox inactive.
Cc1ccc(-n2ncc3c(NCc4ccc5c(c4)OCO5)ncnc32)c(C)c1 was read as KB-V1 cytotox 4.11µM*, KB-3-1 tox inconclusive, MCF10A rereplic 15.7%, SW480 rereplic -3.1%, HT1080 IDH1KD tx -28.1% and HT1080NT lethal -14.0%.
O=S(=O)(c1ccccc1Cl)N1CCCC1c1nc(-c2cccc(Cl)c2)no1 (stereo not drawn) was read as KB-V1 cytotox inconclusive, KB-3-1 tox inactive, MCF10A rereplic 8.5%, SW480 rereplic -3.5%, HT1080 IDH1KD tx -14.3% and HT1080NT lethal -13.4%.
Cc1c(NC(=O)c2cc(-c3ccccc3)nc3ccccc23)c(=O)n(-c2ccccc2)n1C was read as MCF10A rereplic inconclusive, SW480 rereplic 6.9%, HT1080 IDH1KD tx 2.9% and HT1080NT lethal 0.7%.
Screening COc1ccc2cc(C(=O)/C=C/c3cc(OC)c(OC)c(OC)c3)ccc2c1 returned KB-V1 cytotox inactive, KB-3-1 tox inactive, MCF10A rereplic 13µM*, SW480 rereplic 20.6µM*, HT1080 IDH1KD tx inconclusive and HT1080NT lethal inconclusive.
For O=C(N/N=C/c1ccccc1C(=O)O)c1ccc(COc2cccc3cccnc23)cc1 the results were KB-V1 cytotox inactive, KB-3-1 tox inactive, MCF10A rereplic -7.2%, SW480 rereplic 0.6%, HT1080 IDH1KD tx 2.4% and HT1080NT lethal -1.7%.
For COc1ccc(-c2cc(C(=O)Nc3cc(C)nn3-c3ccccc3)no2)cc1 the results were KB-V1 cytotox inactive, KB-3-1 tox inactive, MCF10A rereplic 3.9%, SW480 rereplic 4.8%, HT1080 IDH1KD tx -7.9% and HT1080NT lethal 2.5%.
COc1ccc(C(=O)OCc2cc(C)ccc2C)cc1S(=O)(=O)N1CCCC1 was read as KB-V1 cytotox 5.17µM*, KB-3-1 tox inactive, MCF10A rereplic inconclusive, SW480 rereplic 3.1%, HT1080 IDH1KD tx -1.3% and HT1080NT lethal -5.6%.
